Laboratory results from ChEMBL document CHEMBL1961873, “Compounds: GSK PKIS; Assays: Nanosyn kinase panel” (2012).

Experiments:
[1] = biological target: 5'-AMP-activated protein kinase catalytic subunit alpha-2 (Homo sapiens) (UniProt P54646); conditions: at 1 µM
[2] = biological target: T1, NUAK family SNF1-like kinase 1 (Homo sapiens) (UniProt O60285); conditions: at 0.1 µM
T1 sequence (whole entry): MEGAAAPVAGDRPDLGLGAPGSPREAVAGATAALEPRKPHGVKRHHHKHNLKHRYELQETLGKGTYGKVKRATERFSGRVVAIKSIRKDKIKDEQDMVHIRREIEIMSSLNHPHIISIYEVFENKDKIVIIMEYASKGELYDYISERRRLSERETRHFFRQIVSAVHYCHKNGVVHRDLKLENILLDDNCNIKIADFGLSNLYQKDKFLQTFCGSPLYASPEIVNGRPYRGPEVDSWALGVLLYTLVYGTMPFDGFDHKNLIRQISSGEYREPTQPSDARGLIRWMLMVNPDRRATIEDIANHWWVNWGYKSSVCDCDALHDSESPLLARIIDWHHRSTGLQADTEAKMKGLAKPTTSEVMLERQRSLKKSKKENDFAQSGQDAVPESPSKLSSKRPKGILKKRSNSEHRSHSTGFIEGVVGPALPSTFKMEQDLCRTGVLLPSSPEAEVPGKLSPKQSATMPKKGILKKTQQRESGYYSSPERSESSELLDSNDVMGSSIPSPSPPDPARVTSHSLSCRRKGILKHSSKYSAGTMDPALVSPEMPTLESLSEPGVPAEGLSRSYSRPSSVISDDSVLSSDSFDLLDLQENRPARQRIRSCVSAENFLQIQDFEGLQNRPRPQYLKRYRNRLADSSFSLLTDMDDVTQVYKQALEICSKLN

[3] = biological target: T1, NUAK family SNF1-like kinase 1 (Homo sapiens); conditions: at 1 µM
[4] = biological target: T2, Serine/threonine-protein kinase BRSK1 (Homo sapiens) (UniProt Q8TDC3); conditions: at 0.1 µM
T2 sequence (whole entry): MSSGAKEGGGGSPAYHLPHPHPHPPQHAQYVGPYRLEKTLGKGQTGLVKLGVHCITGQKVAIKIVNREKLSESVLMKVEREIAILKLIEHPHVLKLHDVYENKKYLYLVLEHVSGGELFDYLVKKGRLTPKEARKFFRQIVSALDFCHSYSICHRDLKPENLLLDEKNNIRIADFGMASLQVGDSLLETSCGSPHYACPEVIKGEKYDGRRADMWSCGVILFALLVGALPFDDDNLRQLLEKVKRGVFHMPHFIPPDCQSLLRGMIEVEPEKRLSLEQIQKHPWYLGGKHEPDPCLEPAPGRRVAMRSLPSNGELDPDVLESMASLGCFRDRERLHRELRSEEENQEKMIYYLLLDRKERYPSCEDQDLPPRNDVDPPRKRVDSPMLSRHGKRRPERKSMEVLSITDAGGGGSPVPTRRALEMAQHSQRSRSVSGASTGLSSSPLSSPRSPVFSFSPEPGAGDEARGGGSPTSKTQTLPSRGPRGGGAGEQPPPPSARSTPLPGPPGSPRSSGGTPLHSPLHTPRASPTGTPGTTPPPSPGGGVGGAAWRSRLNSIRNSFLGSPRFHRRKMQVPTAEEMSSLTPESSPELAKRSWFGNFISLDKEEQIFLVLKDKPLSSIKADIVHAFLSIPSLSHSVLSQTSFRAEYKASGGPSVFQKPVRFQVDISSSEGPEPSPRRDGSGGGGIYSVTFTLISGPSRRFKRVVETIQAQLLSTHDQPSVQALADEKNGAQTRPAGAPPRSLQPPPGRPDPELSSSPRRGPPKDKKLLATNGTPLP

[5] = biological target: T2, Serine/threonine-protein kinase BRSK1 (Homo sapiens); conditions: at 1 µM
[6] = biological target: T3, Serine/threonine-protein kinase BRSK2 (Homo sapiens) (UniProt Q8IWQ3); conditions: at 0.1 µM
T3 sequence (whole entry): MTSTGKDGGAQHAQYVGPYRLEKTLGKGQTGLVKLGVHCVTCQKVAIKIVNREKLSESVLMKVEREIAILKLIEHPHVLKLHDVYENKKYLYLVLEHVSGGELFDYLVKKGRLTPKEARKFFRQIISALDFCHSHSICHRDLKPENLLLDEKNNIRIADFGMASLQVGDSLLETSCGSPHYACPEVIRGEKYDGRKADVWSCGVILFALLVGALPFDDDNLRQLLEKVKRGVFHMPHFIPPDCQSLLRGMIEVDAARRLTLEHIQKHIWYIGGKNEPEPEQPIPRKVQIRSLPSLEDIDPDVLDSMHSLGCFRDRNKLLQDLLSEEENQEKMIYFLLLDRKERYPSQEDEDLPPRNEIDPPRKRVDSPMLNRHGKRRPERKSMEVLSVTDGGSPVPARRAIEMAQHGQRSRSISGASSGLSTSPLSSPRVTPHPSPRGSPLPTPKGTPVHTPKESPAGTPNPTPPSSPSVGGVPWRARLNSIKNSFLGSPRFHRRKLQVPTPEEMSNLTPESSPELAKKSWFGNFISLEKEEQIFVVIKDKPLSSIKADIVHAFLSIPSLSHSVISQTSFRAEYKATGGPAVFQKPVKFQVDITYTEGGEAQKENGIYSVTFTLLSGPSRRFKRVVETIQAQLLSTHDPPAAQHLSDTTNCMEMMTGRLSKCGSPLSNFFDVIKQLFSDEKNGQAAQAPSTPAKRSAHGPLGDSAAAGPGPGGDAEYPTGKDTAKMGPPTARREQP

[7] = biological target: T3, Serine/threonine-protein kinase BRSK2 (Homo sapiens); conditions: at 1 µM
[8] = biological target: Calcium/calmodulin-dependent protein kinase type 1D (Homo sapiens) (UniProt Q8IU85); conditions: at 0.1 µM
[9] = biological target: Calcium/calmodulin-dependent protein kinase type 1D (Homo sapiens) (UniProt Q8IU85); conditions: at 1 µM
[10] = biological target: Calcium/calmodulin-dependent protein kinase type II subunit alpha (Homo sapiens) (UniProt Q9UQM7); conditions: at 0.1 µM
[11] = biological target: Calcium/calmodulin-dependent protein kinase type II subunit alpha (Homo sapiens) (UniProt Q9UQM7); conditions: at 1 µM
[12] = biological target: Calcium/calmodulin-dependent protein kinase type II subunit delta (Homo sapiens) (UniProt Q13557); conditions: at 0.1 µM
[13] = biological target: Calcium/calmodulin-dependent protein kinase type II subunit delta (Homo sapiens) (UniProt Q13557); conditions: at 1 µM
[14] = biological target: T4, Calcium/calmodulin-dependent protein kinase type IV (Homo sapiens) (UniProt Q16566); conditions: at 0.1 µM
T4 sequence (whole entry): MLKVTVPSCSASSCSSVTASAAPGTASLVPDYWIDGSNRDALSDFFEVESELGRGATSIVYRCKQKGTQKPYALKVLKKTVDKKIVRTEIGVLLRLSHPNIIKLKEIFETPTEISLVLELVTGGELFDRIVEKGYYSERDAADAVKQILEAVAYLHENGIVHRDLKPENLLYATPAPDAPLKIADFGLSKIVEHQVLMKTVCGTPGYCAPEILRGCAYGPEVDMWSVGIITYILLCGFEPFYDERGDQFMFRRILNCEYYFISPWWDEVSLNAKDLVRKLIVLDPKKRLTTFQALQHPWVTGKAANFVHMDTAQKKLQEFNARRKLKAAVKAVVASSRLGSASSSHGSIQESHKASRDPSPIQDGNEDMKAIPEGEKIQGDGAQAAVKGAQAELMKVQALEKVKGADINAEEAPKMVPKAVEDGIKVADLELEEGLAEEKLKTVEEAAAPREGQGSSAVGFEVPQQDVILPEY

[15] = biological target: T4, Calcium/calmodulin-dependent protein kinase type IV (Homo sapiens); conditions: at 1 µM
[16] = biological target: T5, Serine/threonine-protein kinase Chk1 (Homo sapiens) (UniProt O14757); conditions: at 0.1 µM
T5 sequence (whole entry): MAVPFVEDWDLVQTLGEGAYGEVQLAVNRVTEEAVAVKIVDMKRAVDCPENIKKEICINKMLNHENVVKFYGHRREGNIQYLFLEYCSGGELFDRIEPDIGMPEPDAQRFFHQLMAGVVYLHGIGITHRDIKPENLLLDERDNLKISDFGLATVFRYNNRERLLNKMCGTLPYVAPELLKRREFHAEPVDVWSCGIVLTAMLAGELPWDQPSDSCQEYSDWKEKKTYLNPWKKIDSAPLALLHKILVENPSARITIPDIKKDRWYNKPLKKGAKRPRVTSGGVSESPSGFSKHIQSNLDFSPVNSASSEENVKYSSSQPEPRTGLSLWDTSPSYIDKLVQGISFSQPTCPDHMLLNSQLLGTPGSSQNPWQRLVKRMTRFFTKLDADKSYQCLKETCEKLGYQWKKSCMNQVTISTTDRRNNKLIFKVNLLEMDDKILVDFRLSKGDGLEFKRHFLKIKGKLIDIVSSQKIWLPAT

[17] = biological target: T5, Serine/threonine-protein kinase Chk1 (Homo sapiens); conditions: at 1 µM
[18] = biological target: Serine/threonine-protein kinase Chk2 (Homo sapiens) (UniProt O96017); conditions: at 0.1 µM
[19] = biological target: Serine/threonine-protein kinase Chk2 (Homo sapiens) (UniProt O96017); conditions: at 1 µM
[20] = biological target: Death-associated protein kinase 1 (Homo sapiens) (UniProt P53355); conditions: at 0.1 µM;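 note: reported figure is the mean inhibition of DAPK1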
Death-associated protein kinase 1 (Homo sapiens), sequence (P53355 whole entry, looked up): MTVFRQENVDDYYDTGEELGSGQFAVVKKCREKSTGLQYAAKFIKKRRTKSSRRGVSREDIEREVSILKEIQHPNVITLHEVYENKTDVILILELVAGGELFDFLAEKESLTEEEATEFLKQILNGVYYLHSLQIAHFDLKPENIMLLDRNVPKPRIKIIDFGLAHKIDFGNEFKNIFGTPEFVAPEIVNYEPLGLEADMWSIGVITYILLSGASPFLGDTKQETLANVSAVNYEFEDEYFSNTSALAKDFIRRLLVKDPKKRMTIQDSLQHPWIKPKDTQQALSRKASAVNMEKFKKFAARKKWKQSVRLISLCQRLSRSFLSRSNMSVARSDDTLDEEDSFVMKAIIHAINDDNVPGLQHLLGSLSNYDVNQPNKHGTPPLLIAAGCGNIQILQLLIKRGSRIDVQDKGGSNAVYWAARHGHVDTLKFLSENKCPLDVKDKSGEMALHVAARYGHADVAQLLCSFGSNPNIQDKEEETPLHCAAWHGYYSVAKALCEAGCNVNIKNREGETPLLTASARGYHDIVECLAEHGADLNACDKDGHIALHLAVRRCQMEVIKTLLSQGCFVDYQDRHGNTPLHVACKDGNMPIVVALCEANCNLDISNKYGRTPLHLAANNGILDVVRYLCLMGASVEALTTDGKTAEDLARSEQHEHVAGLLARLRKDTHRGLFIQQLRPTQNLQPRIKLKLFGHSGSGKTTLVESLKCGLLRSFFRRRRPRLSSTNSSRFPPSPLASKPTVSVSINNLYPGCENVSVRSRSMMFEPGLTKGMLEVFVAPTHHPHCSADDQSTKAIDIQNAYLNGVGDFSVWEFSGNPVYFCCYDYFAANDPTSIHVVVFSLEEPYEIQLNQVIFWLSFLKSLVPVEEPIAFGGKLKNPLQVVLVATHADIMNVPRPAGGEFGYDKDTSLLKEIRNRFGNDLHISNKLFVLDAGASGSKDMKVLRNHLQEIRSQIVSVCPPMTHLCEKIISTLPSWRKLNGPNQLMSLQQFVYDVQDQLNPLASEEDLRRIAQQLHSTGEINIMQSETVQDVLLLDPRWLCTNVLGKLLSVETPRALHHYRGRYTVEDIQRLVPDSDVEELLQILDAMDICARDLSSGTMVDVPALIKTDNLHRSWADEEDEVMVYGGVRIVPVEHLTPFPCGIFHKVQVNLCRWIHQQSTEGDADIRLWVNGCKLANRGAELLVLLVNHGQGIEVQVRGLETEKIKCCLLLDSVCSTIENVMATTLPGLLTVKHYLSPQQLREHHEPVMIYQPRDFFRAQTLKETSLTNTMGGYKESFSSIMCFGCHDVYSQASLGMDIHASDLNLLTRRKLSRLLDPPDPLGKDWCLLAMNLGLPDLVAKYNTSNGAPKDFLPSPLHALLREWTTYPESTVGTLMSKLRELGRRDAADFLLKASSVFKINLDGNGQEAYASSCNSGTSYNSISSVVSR

5'-AMP-activated protein kinase catalytic subunit alpha-2 (Homo sapiens), sequence (P54646 whole entry, looked up): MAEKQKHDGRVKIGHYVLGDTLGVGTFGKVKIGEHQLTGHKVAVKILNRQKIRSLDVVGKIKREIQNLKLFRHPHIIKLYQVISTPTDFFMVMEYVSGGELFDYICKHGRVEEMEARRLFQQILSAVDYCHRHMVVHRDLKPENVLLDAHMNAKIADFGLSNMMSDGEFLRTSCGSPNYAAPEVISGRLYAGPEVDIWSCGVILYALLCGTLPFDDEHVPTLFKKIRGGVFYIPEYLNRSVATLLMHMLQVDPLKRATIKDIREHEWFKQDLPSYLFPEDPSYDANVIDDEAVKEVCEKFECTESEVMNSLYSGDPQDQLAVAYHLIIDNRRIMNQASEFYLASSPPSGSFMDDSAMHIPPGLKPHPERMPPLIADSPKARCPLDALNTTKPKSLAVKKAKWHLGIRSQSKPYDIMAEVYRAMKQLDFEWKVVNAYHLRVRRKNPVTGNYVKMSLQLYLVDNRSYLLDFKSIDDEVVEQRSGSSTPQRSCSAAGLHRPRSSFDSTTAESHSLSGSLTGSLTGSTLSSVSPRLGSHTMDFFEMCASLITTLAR
Calcium/calmodulin-dependent protein kinase type 1D (Homo sapiens), sequence (Q8IU85 whole entry, looked up): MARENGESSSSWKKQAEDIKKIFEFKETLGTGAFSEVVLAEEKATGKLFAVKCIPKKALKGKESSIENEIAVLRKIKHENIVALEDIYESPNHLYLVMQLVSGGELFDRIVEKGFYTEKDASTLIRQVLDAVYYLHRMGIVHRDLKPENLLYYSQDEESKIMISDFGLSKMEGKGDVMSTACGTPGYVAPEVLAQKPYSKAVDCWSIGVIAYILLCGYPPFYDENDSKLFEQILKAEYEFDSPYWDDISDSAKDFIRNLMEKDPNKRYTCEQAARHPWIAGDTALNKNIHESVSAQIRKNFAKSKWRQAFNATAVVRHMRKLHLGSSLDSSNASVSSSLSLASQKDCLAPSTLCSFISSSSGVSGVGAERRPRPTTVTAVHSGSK
Serine/threonine-protein kinase Chk2 (Homo sapiens), sequence (O96017 whole entry): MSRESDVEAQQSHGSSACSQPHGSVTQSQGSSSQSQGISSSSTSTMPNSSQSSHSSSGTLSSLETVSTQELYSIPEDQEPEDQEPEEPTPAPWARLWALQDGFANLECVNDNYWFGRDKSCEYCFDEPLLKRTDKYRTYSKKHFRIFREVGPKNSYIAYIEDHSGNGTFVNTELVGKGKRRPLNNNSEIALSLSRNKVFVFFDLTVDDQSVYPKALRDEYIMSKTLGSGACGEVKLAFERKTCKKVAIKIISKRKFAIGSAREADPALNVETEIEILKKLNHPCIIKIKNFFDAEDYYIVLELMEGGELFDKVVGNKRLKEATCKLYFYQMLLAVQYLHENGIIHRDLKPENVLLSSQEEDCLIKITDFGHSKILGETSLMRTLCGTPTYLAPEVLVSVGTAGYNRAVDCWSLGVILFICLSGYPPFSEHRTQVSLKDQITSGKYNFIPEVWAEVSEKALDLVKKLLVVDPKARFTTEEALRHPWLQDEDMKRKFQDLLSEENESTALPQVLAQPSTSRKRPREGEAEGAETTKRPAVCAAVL
Calcium/calmodulin-dependent protein kinase type II subunit alpha (Homo sapiens), sequence (Q9UQM7 whole entry): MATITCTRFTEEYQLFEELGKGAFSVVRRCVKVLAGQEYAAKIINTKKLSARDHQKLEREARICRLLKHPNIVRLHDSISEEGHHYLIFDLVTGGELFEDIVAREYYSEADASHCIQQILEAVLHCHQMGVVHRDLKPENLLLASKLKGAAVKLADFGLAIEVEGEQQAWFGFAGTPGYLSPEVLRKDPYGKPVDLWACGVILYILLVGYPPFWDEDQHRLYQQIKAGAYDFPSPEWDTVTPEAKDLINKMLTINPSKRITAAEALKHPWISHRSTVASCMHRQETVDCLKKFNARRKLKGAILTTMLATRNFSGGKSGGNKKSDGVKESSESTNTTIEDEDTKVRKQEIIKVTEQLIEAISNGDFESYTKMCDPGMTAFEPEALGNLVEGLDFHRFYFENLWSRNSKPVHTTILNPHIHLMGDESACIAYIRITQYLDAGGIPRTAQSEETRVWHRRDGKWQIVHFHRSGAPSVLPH
Calcium/calmodulin-dependent protein kinase type II subunit delta (Homo sapiens), sequence (Q13557 whole entry): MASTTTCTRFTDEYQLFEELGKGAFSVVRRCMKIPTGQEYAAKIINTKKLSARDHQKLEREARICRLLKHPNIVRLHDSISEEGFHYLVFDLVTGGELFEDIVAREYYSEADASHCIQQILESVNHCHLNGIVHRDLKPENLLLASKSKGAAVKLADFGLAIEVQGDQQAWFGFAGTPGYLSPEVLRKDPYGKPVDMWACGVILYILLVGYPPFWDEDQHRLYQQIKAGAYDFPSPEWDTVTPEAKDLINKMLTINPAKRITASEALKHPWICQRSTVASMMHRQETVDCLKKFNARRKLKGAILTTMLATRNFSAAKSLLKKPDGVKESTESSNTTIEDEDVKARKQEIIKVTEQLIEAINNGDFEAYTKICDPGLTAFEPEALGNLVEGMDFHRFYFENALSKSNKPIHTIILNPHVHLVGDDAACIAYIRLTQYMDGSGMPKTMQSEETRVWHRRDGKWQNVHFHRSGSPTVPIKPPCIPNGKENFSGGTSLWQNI

| SMILES | inhibition [1] [%] | inhibition [2] [%] | inhibition [3] [%] | inhibition [4] [%] | inhibition [5] [%] | inhibition [6] [%] | inhibition [7] [%] | inhibition [8] [%] | inhibition [9] [%] | inhibition [10] [%] | inhibition [11] [%] | inhibition [12] [%] | inhibition [13] [%] | inhibition [14] [%] | inhibition [15] [%] | inhibition [16] [%] | inhibition [17] [%] | inhibition [18] [%] | inhibition [19] [%] | inhibition [20] [%] |
| --- | --- | --- | --- | --- | --- | --- | --- | --- | --- | --- | --- | --- | --- | --- | --- | --- | --- | --- | --- | --- |
| COc1ccc2ncnc(Nc3ccc(OCc4ccccc4)cc3)c2c1 | 2.09 | 0.25 | -1.38 | -0.52 | 0.79 | 2.22 | 1.79 | 0.63 | 1.33 | 0.65 | 2.13 | 0.77 | 1.93 | 0.01 | 0.04 | 0.93 | 3.17 | 1.65 | 14.2 | 3.34 |
| C[C@@H](Oc1cc(-n2cnc3ccc(OCC4CCN(C)CC4)cc32)sc1C(N)=O)c1ccccc1C(F)(F)F | 14 | 50.5 | 76.6 | 22.4 | 61.1 | 33.9 | 74.5 | 0 | 4.15 | -0.63 | 14.2 | 6.59 | 49.9 | -0.36 | 1.74 | -1.68 | 0.33 | -2 | -1.44 | -1.34 |
| Cc1ccc(C(=O)NC2CC2)cc1-c1ccc2[nH]ncc2c1 | -3.42 | 6.51 | 6.93 | 1.35 | 3.03 | 1.54 | 5.84 | -0.69 | 0.06 | -4.3 | -2.98 | -2.96 | 1.9 | -2.05 | -2.16 | -1.76 | -4.22 | -4.46 | -3.82 | -2.57 |
| COc1cc2ncn(-c3cc(OCc4ccccc4S(C)(=O)=O)c(C#N)s3)c2cc1OC | 31.2 | 14.5 | 54.3 | 37.1 | 76.3 | 53.7 | 82.2 | 1.23 | 6.21 | 6.03 | 29.9 | 18.3 | 62.8 | 1.21 | 1.69 | 5.49 | 23.3 | 10 | 43 | 3.5 |
